PubChem BioAssay AID1159580 (chemical genetic matrix, 2015)
Values joined by “and” are separate entries in the source; they are usually repeats but may differ in a detail not shown here. Equal values may be shown once. The whole screen tested about 5,500 compounds, of which about 2,000 (36%) were called active. Roughly 18% stayed inconclusive and do not appear here. The list shows a part of the results. A number with no mark means an inactive call. Cut-off read from the data, not from the text of the source: active = normalized growth mostly below about 0.91 (no sharp cut-off); inconclusive = no clear call, values can overlap the other calls; inactive = mostly above about 0.92.

Experiment: chemical genetic growth profiling, strain panel (AID 1159580);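 note: tested at 20 µM; growth read once vehicle control cultures reached saturation at 30 °C; 1 = growth at the plate median or of vehicle wells; lower values mean less growth of the strain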
Details: S. cerevisiae deletion strains, growth OD

SMILES: Cc1onc(-c2ccccc2)c1C(=O)NC1C(=O)N2[C@@H]1SC(C)(C)[C@@H]2C(=O)O (some centres not stated)
- normalized growth (locus YAL013W, strain DEP1, active compounds read low): 1.01
- normalized growth (locus YAL021C, strain ccr4, active compounds read low): 1.02
- normalized growth (locus YAL026C, strain drs2, active compounds read low): 1.01
- normalized growth (locus YAL030W, strain snc1, active compounds read low): 1.02
- normalized growth (locus YBL061C, strain skt5, active compounds read low): 1.02
- normalized growth (locus YBR009C, strain hhf1, active compounds read low): 1.02
- normalized growth (locus YBR021W, strain FUR4, active compounds read low): 0.99
- normalized growth (locus YBR023C, strain chs3, active compounds read low): 1.02
- normalized growth (locus YBR171W, strain sec66, active compounds read low): 1.02
- normalized growth (locus YBR229C, strain ROT2, active compounds read low): 1
- normalized growth (locus YBR231C, strain swc5, active compounds read low): 1.01
- normalized growth (locus YBR279W, strain paf1, active compounds read low): 1.01
- normalized growth (locus YCL011C, strain gbp2, active compounds read low): 1.03
- normalized growth (locus YCL016C, strain dcc1, active compounds read low): 1.06
- normalized growth (locus YCL029C, strain bik1, active compounds read low): 1.02
- normalized growth (locus YCL061C, strain MRC1, active compounds read low): 1.02
- normalized growth (locus YCL069W, strain vba3, active compounds read low): 1.02
- normalized growth (locus YCR088W, strain abp1, active compounds read low): 1.02
- normalized growth (locus YDL005C, strain med2, active compounds read low): 1.01
- normalized growth (locus YDL035C, strain GPR1, active compounds read low): 1
- normalized growth (locus YDL040C, strain nat1, active compounds read low): 1.01
- normalized growth (locus YDL074C, strain BRE1, active compounds read low): 1.03
- normalized growth (locus YDL101C, strain DUN1, active compounds read low): 1.02
- normalized growth (locus YDL134C, strain PPH21, active compounds read low): 1
- normalized growth (locus YDL185W, strain tfp1, active compounds read low): 1.01
- normalized growth (locus YDL192W, strain arf1, active compounds read low): 1.01
- normalized growth (locus YDR001C, strain nth1, active compounds read low): 1.01
- normalized growth (locus YDR069C, strain doa4, active compounds read low): 1.01
- normalized growth (locus YDR101C, strain arx1, active compounds read low): 1.01
- normalized growth (locus YDR137W, strain rgp1, active compounds read low): 1.04
- normalized growth (locus YDR150W, strain NUM1, active compounds read low): 1.01
- normalized growth (locus YDR159W, strain sac3, active compounds read low): 1
- normalized growth (locus YDR162C, strain NBP2, active compounds read low): 1.01
- normalized growth (locus YDR195W, strain ref2): 0.996
- normalized growth (locus YDR297W, strain sur2, active compounds read low): 1.01
- normalized growth (locus YDR318W, strain mcm21, active compounds read low): 1.01
- normalized growth (locus YDR334W, strain swr1, active compounds read low): 1.02
- normalized growth (locus YDR335W, strain msn5, active compounds read low): 1.02
- normalized growth (locus YDR388W, active compounds read low): 1.01
- normalized growth (locus YDR392W, strain spt3, active compounds read low): 0.959
- normalized growth (locus YDR502C, strain sam2, active compounds read low): 1.01
- normalized growth (locus YEL003W, strain gim4, active compounds read low): 0.988
- normalized growth (locus YEL037C, strain rad23, active compounds read low): 1.01
- normalized growth (locus YEL061C, strain CIN8 (second series), active compounds read low): 1
- normalized growth (locus YEL061C, strain CIN8, active compounds read low): 1.01
- normalized growth (locus YER015W, strain faa2, active compounds read low): 1.01
- normalized growth (locus YER016W, strain bim1, active compounds read low): 1.03
- normalized growth (locus YER110C, active compounds read low): 1.01
- normalized growth (locus YER111C, strain swi4, active compounds read low): 1.01
- normalized growth (locus YER155C, strain BEM2 (second series), active compounds read low): 1.02
- normalized growth (locus YER155C, strain BEM2, active compounds read low): 1.01
- normalized growth (locus YER167W, strain BCK2, active compounds read low): 1.01
- normalized growth (locus YFR010W, strain ubp6, active compounds read low): 1.01
- normalized growth (locus YGL078C, strain dbp3, active compounds read low): 0.998
- normalized growth (locus YGL086W, strain mad1, active compounds read low): 0.991
- normalized growth (locus YGL167C, strain pmr1, active compounds read low): 1.02
- normalized growth (locus YGL173C, strain kem1, active compounds read low): 1.01
- normalized growth (locus YGL227W, strain vid30, active compounds read low): 1.02
- normalized growth (locus YGL240W, strain doc1, active compounds read low): 1.02
- normalized growth (locus YGL248W, strain PDE1, active compounds read low): 1
- normalized growth (locus YGL253W, strain hxk2, active compounds read low): 1.02
- normalized growth (locus YGR078C, strain PAC10, active compounds read low): 1.02
- normalized growth (locus YGR135W, strain pre9, active compounds read low): 1.01
- normalized growth (locus YGR229C, strain SMI1, active compounds read low): 1
- normalized growth (locus YGR252W, strain gcn5, active compounds read low): 0.939
- normalized growth (locus YHR013C, strain ard1, active compounds read low): 1.22 [resistant] (active)
- normalized growth (locus YHR027C, strain rpn1, active compounds read low): 1.02
- normalized growth (locus YHR030C, strain SLT2, active compounds read low): 1.01 and 0.989
- normalized growth (locus YHR079C, strain IRE1 (second series), active compounds read low): 1.01
- normalized growth (locus YHR079C, strain IRE1, active compounds read low): 0.965
- normalized growth (locus YHR094C, strain hxt1, active compounds read low): 1.01
- normalized growth (locus YHR129C, strain ARP1, active compounds read low): 1.01
- normalized growth (locus YHR142W, strain chs7, active compounds read low): 1.02
- normalized growth (locus YHR200W, strain rpn10, active compounds read low): 1.02
- normalized growth (locus YIL066C, strain RNR3, active compounds read low): 1.01
- normalized growth (locus YIL073C, strain SPO22, active compounds read low): 1.01
- normalized growth (locus YIL125W, strain kgd1, active compounds read low): 1.01
- normalized growth (locus YIR030C, strain dcg1, active compounds read low): 1.02
- normalized growth (locus YJL092W, strain hpr5, active compounds read low): 1.02
- normalized growth (locus YJL095W, strain BCK1 (second series), active compounds read low): 1.02
- normalized growth (locus YJL095W, strain BCK1, active compounds read low): 1.01 and 0.989
- normalized growth (locus YJL115W, strain asf1, active compounds read low): 1.01
- normalized growth (locus YJL129C, strain trk1, active compounds read low): 0.994
- normalized growth (locus YJL134W, strain LCB3, active compounds read low): 1.01
- normalized growth (locus YJL154C, strain vps35, active compounds read low): 1.02
- normalized growth (locus YJL164C, strain tpk1, active compounds read low): 1.02
- normalized growth (locus YJL166W, strain qcr8, active compounds read low): 1.03
- normalized growth (locus YJL168C, strain set2, active compounds read low): 1
- normalized growth (locus YJL187C, strain SWE1 (second series), active compounds read low): 1.01
- normalized growth (locus YJL187C, strain SWE1, active compounds read low): 1.02
- normalized growth (locus YJR043C, strain POL32, active compounds read low): 1.02
- normalized growth (locus YJR066W, strain TOR1, active compounds read low): 0.933
